# DRD3 antagonist – qHTS of D3 Dopamine Receptor Antagonist: qHTS; D(3) dopamine receptor (Homo sapiens), P35462; D3R cells, DiscoveRx beta-arrestin luminescence, antagonist mode; hits give low values; max response, negative = inhibition, %; 360,000 compounds, 2.5% hits; in the data active = max response below about -50%; inconclusive = no clear call, values can overlap the other calls
#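 Cells expressing the human receptor were seeded at 1500 cells/well, incubated overnight at 37 degrees C in 5% CO2, then exposed to library compounds with dopamine controls for 90 minutes at 37 degrees C before luminescent detection.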
# pAkt inh – HTS Assay for Inhibitors of Akt Phophorylation: Primary Screen | Neuro2A IGF-stimulated pAkt S473 HTRF, 20 min; hits give low values | AID 651550, 2012 | 360,000 compounds, 0.32% hits | activity change, % for hits at 50 µM; in the data active = activity change below about -80%; inconclusive = mostly about -51% to -80%
#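 Single-point screen (50 µM final compound) in Neuro2A cells stimulated 20 min with 6 nM IGF at 37 deg C. After lysis, Ser473-phosphorylated Akt read by HTRF (ex 330 nm, em 615/665 nm) as the 665/615 ratio.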
# DRD3 agonist – qHTS of D3 Dopamine Receptor Agonist: qHTS. max activation, %. D3R DiscoveRx beta-arrestin cells, luminescence, 90 min. D(3) dopamine receptor (Homo sapiens), P35462. 410,000 compounds, 0.58% hits; in the data active = max activation above about 30%
#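 Agonist mode: compounds and dopamine controls were applied to plated cells for 90 min at 37 degrees C after an overnight attachment at 1500 cells/well. Luminescent read-out followed 30 - 60 minutes at room temperature with DiscoveRx detection reagent.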
# PI4K2A inh – qHTS for small molecular inhibitors of PI4K2A; activity change, negative = inhibition, % at 76.9 µM; Phosphatidylinositol 4-kinase type 2-alpha (Homo sapiens), Q9BTU6; 420,000 compounds, 0.13% hits; purified PI4K2A, ADP-Glo luminescence, 1 h; hits give low values; in the data active = activity change below about -50%; inconclusive = mostly about -30% to -49%
# Target sequence (Q9BTU6 whole entry, looked up): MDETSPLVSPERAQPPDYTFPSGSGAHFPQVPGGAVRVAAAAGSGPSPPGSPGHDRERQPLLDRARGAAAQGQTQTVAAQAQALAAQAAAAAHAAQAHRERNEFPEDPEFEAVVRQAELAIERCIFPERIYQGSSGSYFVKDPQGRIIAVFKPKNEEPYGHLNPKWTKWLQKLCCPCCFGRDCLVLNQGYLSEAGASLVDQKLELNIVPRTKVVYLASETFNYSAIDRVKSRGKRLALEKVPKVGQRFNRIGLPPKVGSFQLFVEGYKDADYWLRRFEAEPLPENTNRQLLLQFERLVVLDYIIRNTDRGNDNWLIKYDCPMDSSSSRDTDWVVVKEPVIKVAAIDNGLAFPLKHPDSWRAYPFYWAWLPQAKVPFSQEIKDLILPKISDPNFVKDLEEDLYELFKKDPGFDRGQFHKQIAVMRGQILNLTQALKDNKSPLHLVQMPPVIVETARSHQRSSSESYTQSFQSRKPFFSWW
#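 ADP-Glo luminescence measured ADP generated by PI4K2A enzyme (4 ug/mL before mixing) with 1.2 mM PI substrate (pre-mix) and 300 microM ATP (pre-mix). Tris pH7.5 buffer with MgCl2, Triton X-100; 1 h reaction at ambient temperature.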
# RGS4 inh – Inhibitors of Regulator of G Protein Signaling (RGS) 4: qHTS. Potency, µM (titrated, usually from 114 µM), most hits filed as inhibitors. Regulator of G-protein signaling 4 (Homo sapiens), P49798. 390,000 compounds, 0.039% hits. Transcreener GDP fluorescence polarization, RGS4-accelerated GTP hydrolysis; active = well fitted inhibition curve with a large enough effect; inconclusive = small, poorly fitted or top-dose-only effect; inactive = no such curve, though single readings can be large or run the other way; also: nearly all actives have a fitted effect of over 75% in size
#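 MLSMR compounds (23 nl, pin-transferred) preincubated 10 min at room temperature with a 500nM (2x) first reagent, then RGS4 at 900nM (2x) plus Transcreener GDP mix added; fluorescence polarization (620/688 nm) read before and after 90 min at 30 °C.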
# LDHA inh – qHTS assay for inhibitors of human lactate dehydrogenase | activity change, % (values are at about 110 or 230 µM) | 480,000 compounds, 0.15% hits | purified LDHA, NADH/diaphorase-resazurin fluorescence; hits give low values | L-lactate dehydrogenase A chain (Homo sapiens), P00338 | AID 1347041, 2019; in the data active = activity change below about -30%; inconclusive = mostly about -25% to -30%
#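 Remaining NADH was detected by diaphorase (0.133 mg/mL) converting 37 µM resazurin to fluorescent resorufin, read at 0 and 20 minutes. The preceding 5-minute room-temperature reaction used 2 nM LDHA, 0.2 mM sodium pyruvate and 0.06 mM NADH at pH 7.4.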
# A number is an active result; – = inactive; ? = inconclusive; · = no result given; [ ] = dose if it differs, or a comment. Rows were chosen to be rich in hits. Some 2.8% of all compounds tested hit in one or more screens of this group.
SMILES,DRD3 antagonist,pAkt inh,DRD3 agonist,PI4K2A inh,RGS4 inh,LDHA inh
NNc1c(Cl)cc(Cl)cc1Cl,·,·,·,·,·,–
Cc1ccc(S(=O)(=O)/C=C/C#N)cc1,·,·,·,–,5.97µM,·
Cc1cc(F)ccc1N1CCC(N2CCN(CCC(C)C)C(CCO)C2)CC1 (configuration not stated),?,–,–,–,–,–
O=C(O)c1ccc2nc(CCl)[nH]c2c1,·,·,·,·,·,–
Cc1ccc(OCCn2c(CCCO)nc3ccccc32)cc1,–,-105.9%,–,–,–,–
O=C(CSc1nc2cc(Cl)ccc2o1)Nc1ccc(N2CCOCC2)cc1,–,–,–,–,–,–
CCN(CC(=O)Nc1ccc2c(c1)OCCO2)CC(=O)Nc1ccccc1C(F)(F)F,?,–,–,–,–,-46.0
COc1ccccc1-c1cc(C(=O)NCc2ccccc2)no1,-51.7,–,–,–,?,–
CCC(=O)c1ccc(OCC(O)CN2CCN(c3ccccn3)CC2)cc1 (configuration not stated),–,–,91.0,–,–,–
CC[C@@]12C(=O)N(c3cccc(Cl)c3)C(=O)N1[C@H](c1cccc(C)c1)[C@@H]1C(=O)N(Cc3ccccc3)C(=O)[C@@H]12,?,–,–,–,–,–
Cc1ccc(Cn2nnnc2CN2CCC(NC(=O)c3ccc(Br)cc3)CC2)cc1,-64.7,–,–,–,–,–
COc1ccc(NC(=O)CN(C)S(=O)(=O)c2cnc[nH]2)cc1OC,–,–,–,–,–,–
COc1ccc(/C=C/C(=O)NC(=S)NNC(=O)Cc2cccs2)cc1,–,·,–,–,–,–
Cc1cccc(C)c1NC(=O)c1ccc2sc([C@@H]3O[C@H](CO)[C@H](O)[C@H](O)[C@H]3O)nc2c1,-52,–,–,–,·,–
Clc1cccc(N2CCN(CCCN3CCN(c4ccccc4)CC3)CC2)c1,-79,–,–,–,–,–
O=C1/C(=C/c2ccc(N3CCOCC3)o2)SC(=Nc2ccccc2)N1CCc1c[nH]c2ccccc12,-69,–,–,–,?,–
CCCC(=O)Nc1ccc(Cl)c(NC(=O)c2ccc(OCC)cc2)c1,·,·,·,·,·,–
CSc1ccc(C2C3=C(CCCC3=O)OC3=C2C(=O)CCC3)cc1,·,·,·,·,·,–
CSc1ccc(CN2CCCCCC2)cc1,?,–,–,–,–,–
Cc1ccccc1/C=C/C12NC(=O)CN1c1ccccc1C2(C)C (configuration not stated),–,–,31,–,–,–
Cc1ccc(C(=O)c2cc([N+](=O)[O-])ccc2N2CCCCC2)c(C)c1,-56,–,–,–,–,–
COc1ccc(C(c2nnnn2Cc2ccccc2)N2CCN(C/C=C/c3ccccc3)CC2)cc1 (configuration not stated),-96,–,–,–,·,–
COC(=O)/C=c1\sc2ncnn2c1=O,-68.8,–,–,–,?,–
CCOc1cc(C(=S)N2CCN(C)CC2)ccc1OCC(=O)N1CCOCC1,–,-112.2%,–,–,–,–
CCc1nnc(NS(=O)(=O)c2ccc(NC(=S)NC(=O)c3ccccc3)cc2)s1,–,–,–,–,?,–
CCCc1cc(=O)oc2cc(OCC(=O)Nc3ccc(S(N)(=O)=O)cc3)ccc12,–,–,–,?,?,-37.3
COc1cc2ccccc2cc1C(=O)N1CCN(CC(=O)Nc2ccc(F)cc2)CC1,·,·,·,·,·,–
CCOC(=O)Cc1csc(NS(=O)(=O)c2ccc3c4c(cccc24)C(=O)N3CC)n1,-66,–,–,–,–,–
S=C(NN=C1CCCCCC1)Nc1ccc(Cl)cc1,–,–,–,–,–,–
CC(Nc1ccc([N+](=O)[O-])cn1)c1ccc(Cl)cc1Cl (configuration not stated),·,·,·,·,·,–

# Bioassay records: PubChem, National Center for Advancing Translational Sciences (NCATS)
